Records with an inconclusive call do not appear. The source made the active and inactive calls. Calls come from the whole dose curve; as a rule, active = well fitted curve in the direction sought with a large enough effect; inconclusive = small, poorly fitted or top-dose-only effect, or another doubt; inactive = no such curve, though single readings can be large or run the other way.
Molecular target: 4-diphosphocytidyl-2-C-methyl-D-erythritol kinase, chloroplastic (Arabidopsis thaliana) (UniProt O81014)
Sequence (O81014 whole entry, looked up): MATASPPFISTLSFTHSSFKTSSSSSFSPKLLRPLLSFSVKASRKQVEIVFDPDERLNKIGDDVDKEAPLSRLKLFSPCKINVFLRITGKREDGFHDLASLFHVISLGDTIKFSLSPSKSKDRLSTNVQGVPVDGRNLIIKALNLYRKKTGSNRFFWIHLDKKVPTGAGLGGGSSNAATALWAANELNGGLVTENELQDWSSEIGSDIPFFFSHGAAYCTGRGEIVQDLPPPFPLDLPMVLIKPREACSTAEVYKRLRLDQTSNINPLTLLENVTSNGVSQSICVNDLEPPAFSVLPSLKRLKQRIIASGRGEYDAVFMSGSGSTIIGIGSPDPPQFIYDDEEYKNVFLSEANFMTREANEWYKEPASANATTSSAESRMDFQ
Experiment: Confirmatory Assay for Inhibitors of Human Galactokinase (GALK): CDP-Me assay counterscreen
Settings: ATP depletion, Kinase-Glo luminescence
From the text: NIH Molecular Libraries Probe Production Centers Network [MLPCN] NIH Chemical Genomics Center [NCGC] MLPCN Grant: R03 MH085689-01 Assay Submitter (PI): Kent Lai (University of Utah School of Medicine, 50 N Mario Capecchi Drive, Salt Lake City, UT 84132) NCGC Assay Overview The GHMP kinase family is a unique class of important enzymes that plays an essential role in many metabolic processes. It contains more than 170 protein members among which are the galactokinase (GALK) and the CMK enzymes. GALK plays a crucial role in galactose processing and is a potential therapeutic target for Classic Galactosemia (OMIM: 230400). CMK is involved for the non-mevalonate synthesis of isoprenoids precursors and natural products like sterols or ubiquinones which are important to many biological functions. […]
NCGC Assay Protocol Summary: Three uL/well of substrate solution (15 uM ATP, 30 uM CDP-ME, 20 mM HEPES pH8.0, 5 mM MgCl2, 40 mM KCl, 1 mM DTT, 0.01% BSA final concentration) was dispensed into 1536-well, assay plates (Greiner, solid white medium-binding plates) with Aurora Discovery BioRAPTR Flying Reagent Dispenser (FRD; Beckton-Dickenson). […] After 1 min, luminescence was detected with the ViewLux plate reader (Perkin Elmer, Waltham, MA) using a 1 sec exposure time and 2x binning settings.

COc1cc(/C=C2\C(=N)N3N=C(S(=O)(=O)CC(C)C)SC3=NC2=O)ccc1OC(=O)c1ccco1
Potency: 29.8 µM (active)

— PubChem BioAssay AID2017 (National Center for Advancing Translational Sciences (NCATS), 2009)
